Assays:
Assay in all cases: PBM binding z-score (relative to random genomic background probes); higher = stronger binding; sequences stand for … in GC…GCGATTGACAGCGTAGAATGAAGG
[1] = system: PPARg:RXRa DBDmut IVT, anti-RXR (DBD mutation: RXRa K156A/R161A, NR concentration 270 nM, RXRa partner concentration 90 nM)
Procedure, shortened: (§1)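 Binding z-scores were set against random background probes. The data came from custom Agilent 4×180K protein-binding microarrays carrying double-stranded probes with 34-nt variable regions, incubated 1 h with ligand-free nuclear receptor dimers. Partner-specific antibodies detected binding, and scanned fluorescence was regression-normalized.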

[2] = system: PPARg:RXRa IVT, anti-PPARg (NR concentration 270 nM, RXRa partner concentration 90 nM)
Procedure, shortened: as §1

[3] = system: PPARg DBDmut:RXRa IVT, anti-PPARg (DBD mutation: PPARg1 K132A/R137A, NR concentration 270 nM, RXRa partner concentration 90 nM)
Procedure, shortened: as §1

[4] = system: PPARg DBDmut IVT, anti-PPARg (DBD mutation: PPARg1 K132A/R137A, NR concentration 270 nM)
Procedure, shortened: as §1

[5] = system: PPARg homodimer (NR concentration 180 nM)
Procedure, shortened: as §1

[6] = system: PXR:RXRa (NR concentration 270 nM, RXRa partner concentration 90 nM)
Procedure, shortened: as §1

[7] = system: PXR homodimer (NR concentration 270 nM)
Procedure, shortened: as §1

[8] = system: RARa:RXR (NR concentration 270 nM, RXRa partner concentration 90 nM)
Procedure, shortened: as §1

[9] = system: RARa homodimer (NR concentration 270 nM)
Procedure, shortened: as §1

[10] = system: RARb:RXRa (NR concentration 270 nM, RXRa partner concentration 90 nM)
Procedure, shortened: as §1

| Sequence | PBM binding z-score [1] | PBM binding z-score [2] | PBM binding z-score [3] | PBM binding z-score [4] | PBM binding z-score [5] | PBM binding z-score [6] | PBM binding z-score [7] | PBM binding z-score [8] | PBM binding z-score [9] | PBM binding z-score [10] |
| --- | --- | --- | --- | --- | --- | --- | --- | --- | --- | --- |
| GATACAGGGTCAGCTAGAGGCCAGAGTGTGGAAA | 0.974 | 2.4 | -0.57 | -0.662 | 3.47 | 3.5 | 0.00381 | 4.66 | -0.116 | 4.25 |
| TCTATTAGATGAAGGGCAACCGACGAGTCCGTTT | 2.54 | 0.861 | 0.95 | 0.278 | 0.308 | 0.796 | 1.11 | 0.642 | 0.636 | 1.47 |
| CCTCGGAGGACAGTAGGTCAGAGCTGTCCGCTTT | 2.48 | 3.2 | -0.95 | -1.78 | 0.409 | 0.0704 | -0.598 | 0.582 | 0.337 | 1.97 |
| CCTTACGGGTCACGAGGTTATGGCACGACGAGCG | 3.69 | 5.37 | 1.26 | 0.892 | 2.01 | 4.16 | 0.0957 | 5.67 | 0.689 | 4.51 |
| CAGCCTAGCTCAGGGCCAGTATAGGAGGAACGTT | -0.913 | -0.949 | -2.22 | -2.03 | -1.23 | -0.988 | -0.337 | -1.33 | -0.424 | -0.591 |
| CCTCGGAGGACGACAGGAGGTCAGAGCTGCCAGA | -0.728 | -0.00812 | -0.427 | -1.79 | 1.19 | 1.89 | -0.155 | 2.06 | 0.247 | 2.18 |
| CCTAGCAGGCCAGGGTCTCTCAAGCATTTCGCTT | -0.0358 | -0.785 | -1.73 | -1.57 | -0.714 | -0.908 | -0.933 | -0.825 | -1.17 | -0.0781 |
| TAGCCTAGGTCATGCTGGCCAGTATAGTGTCGGC | 1.89 | 3.11 | 0.437 | -0.89 | 0.715 | 1.16 | -0.737 | 2.21 | -0.528 | 3.84 |
| TATTGTAGATCAACAGGAGGTTAAGAAAGATCGA | 0.634 | 1.7 | 1.31 | 1.13 | 0.72 | 0.93 | 0.0451 | 0.904 | 0.431 | 0.665 |
| AGAAAGAGGTTATACGTAGATCAGGGAAGAAAGT | 1.97 | 1.35 | 0.646 | 0.799 | 0.915 | 1.54 | 0.627 | 2.07 | 1.16 | 2.08 |
| CCGACTGGGGCATAAGGTTCCCATAAGCCAGCCC | 1.82 | 2 | -1.14 | -1.53 | -0.0208 | -0.582 | -0.205 | -0.563 | 0.262 | 0.252 |
| ACAGACAGGTGACGAAGGTAACTCAGGCTATCAT | 0.762 | 1.19 | 0.0336 | -0.57 | -0.168 | -0.208 | -0.237 | 0.144 | 0.0267 | 0.637 |
| TCTTGTAGATCAACAGGTGGTTAAGAAAGATCGA | 1.73 | 0.582 | 0.605 | 0.677 | 0.713 | -0.0683 | 0.00391 | 0.0313 | 0.688 | -0.0604 |
| CGTCCAAGCTCAAAGGTCAGTGAAGAGATGACGG | 0.0789 | 1.7 | -0.175 | -0.869 | 3.43 | 3.24 | 0.202 | 4.05 | 1.36 | 4.48 |
| CATACAGGGTCAGCTAGGCCAGAGAAGGGACGGC | 1.21 | 2.58 | 0.932 | -0.117 | 1.9 | 2.24 | 0.0894 | 3.29 | 0.36 | 4.16 |
| CCAGACAGGTGAAAAGGTAACTCAGCCTCGATTA | 1.6 | 1.25 | -0.262 | -0.729 | 1.18 | 0.509 | 0.481 | 1.45 | 1.21 | 1.43 |
| CAAACTAGGTCACGAAAGTTCAAAGTCGAATGAC | 8.72 | 9.1 | 2.45 | 4.02 | 4.73 | 7.11 | 8.3 | 6.02 | 2.95 | 5.27 |
| GCAGACAGGTGAGACGCAGGTAACTCAGGGTGGC | 0.0725 | 0.0836 | -0.435 | -0.858 | -0.513 | -0.282 | -0.385 | 0.154 | -0.0204 | 0.422 |
| TGAATGAGGTTAAAGATCAGGGCACGTGGCGTCG | 2.37 | 3.82 | 1.31 | 1.27 | 0.587 | 2.32 | 0.062 | 3.3 | 0.14 | 2.41 |
| TCTTGTAGATCAGCAGGTTAAGAACGCTGGCCAA | 1.41 | 0.294 | -0.675 | -0.754 | -0.66 | -0.00865 | -0.543 | 0.211 | -0.75 | 0.0804 |
| CCCTACGGGTCACTGACAGGTTATAGCATTTGGA | 0.759 | 2.29 | -0.15 | -0.444 | 2.79 | 3.54 | 0.381 | 4.28 | 1.02 | 4.02 |
| TATAGCAGGCCAGAGGGTCACTCAAGAGGTACGG | -0.0119 | 1.41 | 0.475 | -0.0534 | 1.11 | 1.73 | -0.392 | 2.46 | -0.269 | 2.09 |
| CTCGAAAGGTCGTGCTCACGTGAGTATACCAAAC | 0.85 | 1.55 | 0.551 | 0.796 | 1.35 | 2.86 | -0.121 | 3.31 | -0.039 | 3.92 |
